# From PubChem BioAssay
# Activity calls are given as the source filed them.
# What was measured:
# [1] = A549 cell viability effects, profiling panel, calcein-AM fluorescence, 48 h, basal (AID 1162); conditions: higher = more signal
# [2] = adipocyte viability effects, profiling panel, cell-based, 3T3-L1 adipocytes, calcein-AM fluorescence, 48 h, basal (AID 1163); conditions: 3T3-L1 adipocytes viability, higher = more signal
# [3] = HepG2 cell viability effects, profiling panel, calcein-AM fluorescence, 48 h, basal (AID 1164); conditions: higher = more signal
# [4] = MM1S cell viability effects, profiling panel, calcein-AM fluorescence, 48 h, basal (AID 1165); conditions: higher = more signal;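 note: viability of MM1S multiple myeloma cells under basal unstimulated conditions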
# [5] = basal RPMI8226 viability, no added stimulus, profiling panel, cell-based, calcein-AM fluorescence, 48 h, PK04 Diversity Set (AID 1166); conditions: RPMI8226 myeloma viability, higher = more signal;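 note: cells grown under basal conditions without added stimulus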
# [6] = basal HepG2 mitochondrial membrane potential changes, profiling panel, cell-based, JC-1 fluorescence, 24 h, 100 nL compound (AID 1167); conditions: higher = more signal
# [7] = basal 3T3-L1 adipocyte mitochondrial potential changes, profiling panel, cell-based, JC-1 fluorescence, 3T3-L1 adipocytes, 24 h, 100 nL compound (AID 1168); conditions: JC-1 mitochondrial fluorescence, higher = more signal, called active from +8 up or from −8 down
# [8] = basal RPMI8226 mitochondrial membrane potential changes, profiling panel, cell-based, JC-1 fluorescence, 24 h, 100 nL compound (AID 1169); conditions: RPMI8226 myeloma, JC-1 mitochondrial potential fluorescence, higher = more signal
# [9] = basal MM1S mitochondrial membrane potential changes, profiling panel, cell-based, JC-1 fluorescence, 24 h, 100 nL compound (AID 1170); conditions: higher = more signal
# [10] = A549 lung cancer cell viability effects, profiling panel, resazurin fluorescence, 24 h, PK04 Diversity Set (AID 1171); conditions: higher = more signal, called active from +8 up or from −8 down
# Note: test concentration not given here.
Compound,z-score [1],z-score [2],z-score [3],z-score [4],z-score [5],z-score [6],z-score [7],z-score [8],z-score [9],z-score [10]
CCCC=C(CCC)[C@@H](NC(=O)c1ccc(C(=O)OC)cc1)c1ccc(C(=O)OC)cc1,-1.48,-0.454,-1.54,-1,-1.59,-0.261,-1.28 (inactive),-0.342,-1.15,0.69 (inactive)
C=C(CCCC)/C(=C/C[C@@H](OC(C)=O)c1cccc(OCCO)c1)c1cc(C(=O)OC)ccc1OC,0.771,0.204,0.622,-2.41,-1.98,1.44,-0.288 (inactive),0.186,-0.679,1.25 (inactive)
C=C(C(=O)CC[C@@H](OC(=O)c1ccccc1-c1ccccc1C(=O)O)c1cccc(OCCO)c1)C(C)C,0.811,0.647,-0.474,-0.305,-0.637,-1.12,1.01 (inactive),-0.143,0.0602,1.33 (inactive)
COCCCNC(=O)[C@]1(Cc2ccccc2N=[N+]=[N-])N=C(c2ccc(OCCCO)cc2)O[C@@H]1c1ccccc1,-0.751,0.16,-0.757,-3.22,-3.9,2.34,1.84 (inactive),-1.27,-0.774,0.345 (inactive)
COC(=O)C1=CC(c2ccc(CO)cc2)=CC(C2CC2)N(Cc2cc3c(cc2Br)OCO3)C=C1C(=O)OC (stereo not given),-0.0232,0.679,0.522,-0.785,-2.39,0.733,0.278 (inactive),-0.563,-1.34,-1.15 (inactive)
Cc1c(NC(=O)/C(C#N)=C/C=C/c2ccc([N+](=O)[O-])cc2)c(=O)n(-c2ccccc2)n1C,0.251,-0.141,-0.182,-1.02,-0.787,-1.19,0.0244 (inactive),-0.278,0.096,0.0981 (inactive)
C=CCNC(=O)[C@H]1[C@@H]2C(=O)O[C@@H](c3ccccc3)[C@@H](c3ccccc3)N2[C@@H](c2ccc(OCCO)cc2)[C@]12C(=O)Nc1ccc(C#Cc3ccc(OC)cc3)cc12,-1.09,2.01,-0.845,-0.291,-2.14,-1.38,3.11 (inactive),-1.22,-0.867,-1.04 (inactive)
COCCOC(=O)N1C(=O)[C@@]2(c3cc(C#CC4(O)CCCCCC4)ccc31)[C@H](C(N)=O)[C@H]1C(=O)O[C@H](c3ccccc3)[C@H](c3ccccc3)N1[C@@H]2c1ccc(OCCO)cc1,-0.502,-0.0582,-1.71,-2.99,-4.26,-1.97,-0.69 (inactive),-1.29,-1.7,-1.54 (inactive)
